Measured values taken from paper PMC7819943, “Rice protein-binding microarrays: a tool to detect cis-acting elements near promoter regions in rice”.
In all, about 39,000 sequences were measured (“fluorescence intensity (a.u.)”: median about 4,300, highest 2% from about 39,000 on). Many of the other results were omitted from the sample, so the highest values are more common in it than they were.

Molecular target: T1, OsSMF1 (Oryza sativa, UniProt Q6ZLB0 1-436)
T1 sequence: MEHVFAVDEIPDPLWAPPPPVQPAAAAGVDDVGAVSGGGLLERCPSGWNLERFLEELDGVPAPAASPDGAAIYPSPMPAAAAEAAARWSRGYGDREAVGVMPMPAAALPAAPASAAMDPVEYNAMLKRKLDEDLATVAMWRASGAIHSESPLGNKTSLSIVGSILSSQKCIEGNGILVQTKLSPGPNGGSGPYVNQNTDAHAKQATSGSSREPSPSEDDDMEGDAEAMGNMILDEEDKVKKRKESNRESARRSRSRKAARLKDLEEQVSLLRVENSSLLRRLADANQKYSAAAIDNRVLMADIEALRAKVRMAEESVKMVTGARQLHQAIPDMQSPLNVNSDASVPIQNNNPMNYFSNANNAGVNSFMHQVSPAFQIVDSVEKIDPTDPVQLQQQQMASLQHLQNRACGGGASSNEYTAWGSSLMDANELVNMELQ
Assay: protein-binding microarray (RPBM); PBS, 2% BSA, 51.3 ng/ul salmon testes DNA, 50 uM zinc acetate, 200 nM TF, 25 C, 1 h; high values mean tight binding
Conditions: protein: recombinant; tags: N-terminal polyhistidine and DsRed monomer fusion (pET32a); chain copies: 2; label: CyDye5-dUTP incorporated in the synthesized complementary strand; 3' TTTTT single-stranded linker to array surface; dsDNA, one strand shown
Summary of the method: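 Using Ni–NTA, transcription factors fused N-terminally to polyhistidine and DsRed were purified after expression in E. coli BL21-CodonPlus. These were incubated at 200 nM with a blocked, double-stranded custom Agilent array for 1 h at 25 °C in a buffer containing 50 µM zinc acetate, and the array was washed. The binding signal is per-feature fluorescence intensity (arbitrary units) on an Axon 4000B scanner.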

| Sequence | binding signal |
| --- | --- |
| ACGATATGACGGAAAAGTTGGAAGTTTGTGTGTAGAAAAGCGGAGTCACCTAGTGCAG | 3140 fluorescence intensity (a.u.) |
| GAGAGAGAGAGAGGGATTTCCCCTTGGCTCCGCGTCGATACGGAGTCACCTAGTGCAG | 3520 fluorescence intensity (a.u.) |
| GGAGAAACAATATTCGTCATACATTTTGAACCAGATCAAGCGGAGTCACCTAGTGCAG | 31700 fluorescence intensity (a.u.) |
| ACCTCTTGCTGCTGCTCATTCTGATGTCATTCAAAGAGATCGGAGTCACCTAGTGCAG | 4480 fluorescence intensity (a.u.) |
| CTATTGCAAATTGCAATGCTGTATATGCACTTCATTAGAACGGAGTCACCTAGTGCAG | 54100 fluorescence intensity (a.u.) |
| GCCCTCCCTGTCATCCCCGTCACCCATCCTGCCTGCTTTTCGGAGTCACCTAGTGCAG | 8530 fluorescence intensity (a.u.) |
| AAGGGCAGCTCAGTCATGGCTGCCACGAGGACAGATGTGGCGGAGTCACCTAGTGCAG | 4760 fluorescence intensity (a.u.) |
| AGCGTCACCTCAATGCCACGTGTGATAAAGACCTAGTTAACGGAGTCACCTAGTGCAG | 17200 fluorescence intensity (a.u.) |
| CGTCCAAATATTATTTCCTGCGCGTGGTTTACAAAAGAGGCGGAGTCACCTAGTGCAG | 47300 fluorescence intensity (a.u.) |
| ATTATTTAAGTGATGATATGTAAATAACGAGTGAAGTTTTCGGAGTCACCTAGTGCAG | 3400 fluorescence intensity (a.u.) |
| TTAAGGACGATTTTGTAATTCAGCTGACAAGACGAGGGATCGGAGTCACCTAGTGCAG | 4300 fluorescence intensity (a.u.) |
| TCCAGGGAGCCGCGGTGGCATATGTTGCTGACATGTTTTCCGGAGTCACCTAGTGCAG | 5340 fluorescence intensity (a.u.) |
| ATCCAATCTGAGCCGTCCGCTGTACACCGTAGATCTATATCGGAGTCACCTAGTGCAG | 3450 fluorescence intensity (a.u.) |
| TTATTTTGGAACTGGACCTATCTAATTTCTCCTAGTCAGACGGAGTCACCTAGTGCAG | 3780 fluorescence intensity (a.u.) |
| CGTGATCAATTCGCCTCATGCTGGCGTGACGCGGACCGAGCGGAGTCACCTAGTGCAG | 6720 fluorescence intensity (a.u.) |
| ATCTCCATCGCTGGCGACGGCGAGCATCGCATCGCATCGCCGGAGTCACCTAGTGCAG | 3150 fluorescence intensity (a.u.) |
| GTGCTGTTCCTGCATGTGCATGCATGTATGAGTACGTACGCGGAGTCACCTAGTGCAG | 3910 fluorescence intensity (a.u.) |
| CAATTCCGACGAAATCCGGTCGGATTTCACGAAATTTCGACGGAGTCACCTAGTGCAG | 20600 fluorescence intensity (a.u.) |
| AATTGATCTTCAGAGCCCACGTAGGTATTAGACTTTCCTACGGAGTCACCTAGTGCAG | 6290 fluorescence intensity (a.u.) |
| ATAAAATTTTATGATATATAGATAATAATTTTACTTGCAACGGAGTCACCTAGTGCAG | 4550 fluorescence intensity (a.u.) |
| AACTCCTCGCCACCACGCCGCTTTATTCTCTAAGAACCCCCGGAGTCACCTAGTGCAG | 40700 fluorescence intensity (a.u.) |

| Sequence | binding signal |
| --- | --- |
| GTCCATCGGATCGGGAGCGCGCGGCGAGGCAGGCGGGGTCCGGAGTCACCTAGTGCAG | 44300 fluorescence intensity (a.u.) |
| TCCCGTCTCGGCTCCTTGCGCCATCGTCGACAGGGGAGGGCGGAGTCACCTAGTGCAG | 3540 fluorescence intensity (a.u.) |
| CCATATAGGAATTTAAAACTAACTAAAATTCGGAATAAACCGGAGTCACCTAGTGCAG | 3400 fluorescence intensity (a.u.) |
| AGAAAGCAACATGCTGTCCCGGTGGCACATCCGATTAGTACGGAGTCACCTAGTGCAG | 3680 fluorescence intensity (a.u.) |
| CTCCTCTCCTCTCTTCTCCACATCCACAAGAAATTTCGTACGGAGTCACCTAGTGCAG | 3630 fluorescence intensity (a.u.) |
| CTCGCTCGCCTGCCTCCCCACCTCACCAGCTCACCCCACGCGGAGTCACCTAGTGCAG | 4810 fluorescence intensity (a.u.) |
| TCACATCCGAGCTGAGCTCCTGACACAGTGACACTACTGGCGGAGTCACCTAGTGCAG | 4310 fluorescence intensity (a.u.) |
| GATCATGAGCTCCACGGCGGCCAACGTGGCGGCGCCGACGCGGAGTCACCTAGTGCAG | 8640 fluorescence intensity (a.u.) |
| TTTGCGAACGTAATTCCATTAATTAAACACACGTCTATATCGGAGTCACCTAGTGCAG | 3220 fluorescence intensity (a.u.) |
| CACACCTGACACAACACTTACACATCATACCAGAAGAAAACGGAGTCACCTAGTGCAG | 3210 fluorescence intensity (a.u.) |
| ACTATCAAGTTCGGATTAACCGAACCAATACAACCACTCACGGAGTCACCTAGTGCAG | 21900 fluorescence intensity (a.u.) |
| CTTGGCCGTGGCCGCTGACATGGCATCACCTCATCCGCAACGGAGTCACCTAGTGCAG | 4320 fluorescence intensity (a.u.) |
| TACTGCCACGTAGGCGCCACGTCAGCGAAACCGCCCTCCACGGAGTCACCTAGTGCAG | 58100 fluorescence intensity (a.u.) |
| TTAGCTGGGATGAATTGGGAATGGCTGATGATTCATTGCTCGGAGTCACCTAGTGCAG | 3790 fluorescence intensity (a.u.) |
| GGCGGCGGGTGGAGGGACGCCCGCTGAATCCGCCACCGGTCGGAGTCACCTAGTGCAG | 3170 fluorescence intensity (a.u.) |
| ACAATGTTCCGGGTCTTATATTGCCAAATCAGTGACGTACCGGAGTCACCTAGTGCAG | 59800 fluorescence intensity (a.u.) |
| AAGAGAAAATTCAAGAAATATCATTACCAAAGTCCAAGAACGGAGTCACCTAGTGCAG | 52800 fluorescence intensity (a.u.) |
| GTGGTGCTACAGTAAATATTTGCTAATGATAGATTAATTACGGAGTCACCTAGTGCAG | 7300 fluorescence intensity (a.u.) |
| CCCACATGTCGGTCCAATTCTCCCTCCAGCCACTCCCGACCGGAGTCACCTAGTGCAG | 3220 fluorescence intensity (a.u.) |
| TTTTGGTCATTTTACCATATGACTTTGTTTTGGTAATTTGCGGAGTCACCTAGTGCAG | 3210 fluorescence intensity (a.u.) |
| TAAAGTAGTTTTACACGTAAATCAGATGCTGACGTCAGCGCGGAGTCACCTAGTGCAG | 48600 fluorescence intensity (a.u.) |
